Source: PubChem (several laboratories)
Compounds with a hit are over-represented: about 27% of the library has one in this group of screens.
CYP2C19 inh – blockers of cytochrome P450 2C19 activity – biochemical, luminescence, ADME assay, primary screen | 21% of 96,000 active | P33261 | CYP2C19 Supersomes, luciferin-H EGE luminescence, 30 min | inhibition, % at 5 µM;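 active = CYP2C19 inhibition above a set limit at 5 µM in the primary screen, cut at about 50% in these data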;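 also: plate controls were negative control wells for no effect and 2.5 mM tranylcypromine positive control for full effect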
Target sequence (P33261 whole entry, looked up): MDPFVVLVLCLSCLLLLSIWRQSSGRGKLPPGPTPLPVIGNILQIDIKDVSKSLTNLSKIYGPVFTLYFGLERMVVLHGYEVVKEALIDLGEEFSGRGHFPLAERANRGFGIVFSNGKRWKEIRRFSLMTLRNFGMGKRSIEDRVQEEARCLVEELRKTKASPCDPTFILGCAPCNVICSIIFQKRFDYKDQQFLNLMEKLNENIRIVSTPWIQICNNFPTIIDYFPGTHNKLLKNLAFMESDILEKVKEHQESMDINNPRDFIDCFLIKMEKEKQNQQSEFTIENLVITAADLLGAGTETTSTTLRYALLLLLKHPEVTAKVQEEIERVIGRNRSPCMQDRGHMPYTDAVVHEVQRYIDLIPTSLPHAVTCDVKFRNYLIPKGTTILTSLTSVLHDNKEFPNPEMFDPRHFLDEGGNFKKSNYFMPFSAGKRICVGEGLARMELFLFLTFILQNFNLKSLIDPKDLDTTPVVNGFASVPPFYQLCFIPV
CYP2C9 inh – blockers of cytochrome P450 2C9 activity – biochemical, luminescence, ADME assay, primary screen; P11712; CYP2C9 Supersomes, luciferin-H conversion; inhibition, % at 5 µM; 20% of 96,000 active; AID 777, 2007;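 active = blocking of liver enzyme CYP2C9 beyond about 50% at 5 µM, limit read from the data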
CYP2C9 act – human CYP2C9 activators, primary screen, biochemical, luminescence; Cytochrome P450 2C9 (Homo sapiens), P11712; recombinant CYP2C9, luciferin-H conversion; hits give high values; factor 1 = untreated enzyme, 0 = blocked; activation factor at 5 µM; 1.4% of 96,000 active; AID 1024, 2008;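 active = activation factor of 2 or more for CYP2C9 at a 5 µM dose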;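 also: 0 = sulfaphenazole-blocked wells and 1 = vehicle-only wells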
EphB4 antag – EphB4-ephrin-B2 interaction antagonists, primary screen, biochemical, TNYL-RAW peptide probe, fluorescence polarization; Ephrin type-B receptor 4 (Homo sapiens), P54760; EphB4 LBD / TNYL-RAW-Alexa532 peptide; inhibition, % at 7 µM; 0.15% of 97,000 active; AID 720, 2007;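 active = inhibition above the screen-wide mean inhibition plus 3 SD, cut at about 15% in these data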;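 also: 0% = DMSO wells and 100% = excess unlabeled TNYL-RAW peptide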
CYP2C19 activ – human CYP2C19 activators, primary screen, biochemical, luminescence. 96,000 tested, under 10 active. AID 1025, 2008. activation factor at 5 µM. recombinant CYP2C19, luciferin-H EGE luminescence; hits give high values; 0 = fully inhibited enzyme, 1 = untreated enzyme;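 active = activation factor of at least 2 at 5 µM in the primary screen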;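 also: 0 = wells with 2.5 mM tranylcypromine and 1 = vehicle-only wells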
* hit, by the source's call; · = no result shown.

SMILES	CYP2C19 inh	CYP2C9 inh	CYP2C9 act	EphB4 antag	CYP2C19 activ
N#Cc1cc([N+](=O)[O-])c(-n2nnc3ccccc32)c([N+](=O)[O-])c1	42.4	65.8*	0.3	6.5	0.6
Cc1csc(Sc2ccc([N+](=O)[O-])cc2C(=O)OCC(=O)NC(=O)NC(C)(C)C)n1	18.8	72.1*	0.3	2.4	0.8
O=S(=O)(Nc1ccc2c(c1)OCCO2)c1cccc2nsnc12	59.7*	34.7	0.7	-5.7	0.4
O=C(NCc1cccs1)c1ccc(N2CCCC2=O)cc1	6.4	8.3	0.9	1.2	0.9
COc1ccc(S(=O)(=O)NCc2csc(-c3cccnc3)n2)cc1	90.6*	68.0*	0.3	-8.7	0.1
O=C(NCCCn1ccnc1)c1cccc(S(=O)(=O)N2CCCCCC2)c1	95.4*	100.1*	0	2.2	0
O=C(CN1C(=O)CSc2ccccc21)Nc1ccc2c(c1)OCCO2	29.6	-118.5	2.2*	1.9	0.7
Cc1cccc(OCC(=O)Nc2ccccc2N2CCN(C(=O)C(C)C)CC2)c1C	30.0	55.7*	0.4	4.7	0.7
O=C(CSc1n[nH]c(-c2ccncc2)n1)NC1CCS(=O)(=O)C1 (stereo not given)	13.1	72.2*	0.3	-7.2	0.9
CCC(C)c1ccc(NC(=O)c2cccs2)cc1 (stereo not given)	25.2	36.2	0.6	-0.4	0.7
Cc1ccc(NC(=S)NC(NC(=O)c2ccco2)C(Cl)(Cl)Cl)cc1 (stereo not given)	18.4	92.4*	0.1	0.0	0.8
N#CC(c1ccc(Cl)cc1)c1ccc(Cl)nn1 (stereo not given)	53.0*	5.0	0.9	2.4	0.5
COC(=O)C1=C(C)OC(N)=C(C#N)C1c1ccc(OC)c(CSc2ccccn2)c1 (stereo not given)	78.7*	88.8*	0.1	5.5	0.2
Cc1nc2nc(SCC(N)=O)[nH]c2cc1Br	3.6	8.6	0.9	-8.3	1
O=C(Cn1c(=O)oc2ccccc21)Nc1ccc2c(c1)OCCO2	-6.9	16.4	0.8	-0.7	1.1
Cc1ccc(NC(=O)CSc2n[nH]c(-c3ccncc3)n2)cc1C	62.8*	96.7*	0	·	0.4
COc1cccc(COc2cc3ccccc3nc2C)c1	43.3	77.6*	0.2	5.2	0.6
CC1CCN(S(=O)(=O)c2ccc(NC(=S)NC(=O)c3ccc(Cl)cc3)cc2)CC1	-23.0	-27.8	1.3	2.4	1.2
CCOC(=O)CSc1nnc(-c2ccccc2NC(=O)c2ccccc2)o1	-11.8	12.3	0.9	-0.8	1.1
Cc1cc(S(=O)(=O)n2cnc3ccccc32)c(C)cc1Cl	·	·	·	6.0	·
O=C(Nc1ccc(-c2noc(COc3ccccc3Cl)n2)cc1)c1ccco1	·	·	·	-4.7	·
CCOc1nc(-c2ccccc2)ccc1-c1noc(COC)n1	·	·	·	-10.2	·
CCCCC(O)(C(NC=O)C(=O)OC)C(F)(F)F (stereo not given)	13.5	-16.6	1.2	2.2	0.9
O=C(COc1ccc2ccccc2c1Br)N1CCOCC1	·	·	·	-1.1	·
CCc1ccccc1NC(=O)CC1S/C(=N\c2nccs2)N(CC)C1=O (stereo not given)	96.1*	97.2*	0	·	0
SMILES	CYP2C19 inh	CYP2C9 inh	CYP2C9 act	EphB4 antag	CYP2C19 activ
O=C(Cn1cnc2ccccc2c1=O)Nc1ccc2c(c1)OCCO2	-6.1	21.2	0.8	-13.5	1.1
CCO/C=C/C(O)(CNC(=O)COc1ccccc1F)C(F)(F)F (stereo not given)	84.8*	25.8	0.7	0.1	0.2
COC(=O)c1ccc(-n2c(C)ccc2-c2ccccc2)cc1	85.7*	86.0*	0.1	-1.3	0.1
O=C(Oc1ccc(-c2nnco2)cc1)N(c1ccccc1)c1ccccc1	69.2*	39.0	0.6	2.5	0.3
CCCN1C(=O)SC(CC(=O)Nc2cccc3ccccc23)C1=O (stereo not given)	·	·	·	7.1	·
CCOC(=O)Nc1ccc(NS(=O)(=O)c2ccc(C)cc2)cc1	99.1*	95.9*	0	-3.1	0
CCCCn1c(-c2nn(C)c(C)c2Cl)n[nH]c1=S	18.9	18.2	0.8	3.2	0.8
Cc1ccc(C(=O)c2ccc(C(F)(F)F)cc2)cc1	35.4	14.0	0.9	9.4	0.6
CC1Cc2ccccc2N1C(=O)COC(=O)c1ccc(S(=O)(=O)N(C)C)cc1 (stereo not given)	1.7	-15.2	1.2	-1.4	1
Cn1c(C(=O)N2CCCC(C(=O)O)C2)cc2sccc21 (stereo not given)	1.0	4.5	1	7.7	1
CCOC(=O)CSc1nnc(CNC(=O)c2cc(OCC)c(OCC)c(OCC)c2)n1C	-10.7	-0.2	1	-1.5	1.1
CC12C(=O)N(c3ccccc3C(=O)O)C(=O)C1C1C=CC2C1 (stereo not given)	-2.4	-4.3	1	-3.7	1
CCCn1nc(Oc2nc(NCC)nc(NC(C)C)n2)ccc1=O	19.8	5.1	0.9	-10.5	0.8
O=C(CCn1nnc2ccccc21)Nc1nnc(-c2ccccc2F)s1	20.4	55.6*	0.4	0.2	0.8
CCN(C(=O)c1cccc(F)c1)c1ccccc1C	83.0*	61.2*	0.4	4.5	0.2
S=C(NCc1ccccn1)Nc1ccc(Cl)cc1	60.3*	27.7	0.7	-1.6	0.4
CCOC(=O)Cc1csc(NC(=O)CSc2nnc(-c3ccc(OC)cc3)n2C)n1	29.5	59.0*	0.4	5.8	0.7
COc1cccc(N2CC(C(=O)Oc3ccc4ccccc4c3)CC2=O)c1 (stereo not given)	8.9	13.0	0.9	-1.6	0.9
COc1ccc(C2CC(c3ccc(Cl)cc3Cl)Nc3nc(N)nn32)cc1 (stereo not given)	44.1	36.9	0.6	2.6	0.6
COc1cccc(Nc2nc(NCC3CCCO3)c3ccccc3n2)c1 (stereo not given)	13.9	28.7	0.7	-0.9	0.9
N#Cc1c(NC(=O)c2ccccc2)sc2c1CCC2	7.9	5.1	0.9	5.4	0.9
O=C(Nc1ccc(N2C(=O)C3C4C=CC(C4)C3C2=O)cc1)Nc1nncs1 (stereo not given)	-12.4	-31.7	1.3	·	1.1
COc1ccc(OC)c(C(=O)CSc2nc3cccnc3n2C)c1	98.2*	77.2*	0.2	0.1	0
CS(=O)(=O)N1CCC(NC(=O)Cc2ccccc2)CC1	9.7	-4.2	1	6.8	0.9
CC1CCCC(C)N1C(=O)CN1C(=O)C(C)(C)Oc2ccc(C(=O)NC3CCCCC3)cc21 (stereo not given)	7.0	25.2	0.7	-3.1	0.9
C#CCOc1c(Br)cc(/C=N/O)cc1OCC	47.4	72.2*	0.3	-6.6	0.5
CC(C)Nc1nnc(SCC(=O)c2c(N)n(Cc3ccccc3)c(=O)n(C)c2=O)s1	28.5	58.2*	0.4	1.5	0.7
O=C(C1=C(O)C(=O)N(Cc2ccco2)C1c1cccnc1)c1cc2ccccc2o1 (stereo not given)	-4.6	24.7	0.8	-1.4	1
